# From publication PMC7862700, “An all-to-all approach to the identification of sequence-specific readers for epigenetic DNA modifications on cytosine”
# Key:
# Assay in all cases: DAPPL (digital affinity profiling via proximity ligation, sequencing); 10 mM Tris-HCl pH 7.5, 50 mM NaCl, 1 mM DTT, 4% glycerol, room temperature, 30 min; GST-TFs on glutathione beads, 16-mer random dsDNA library, 0.1% formaldehyde crosslink after washing; high values mean tight binding
# FEV = biological target: T1, FEV (Homo sapiens, UniProt Q99581 1-238); conditions: protein: recombinant; tags: N-terminal GST; dsDNA, one strand shown
# T1 sequence: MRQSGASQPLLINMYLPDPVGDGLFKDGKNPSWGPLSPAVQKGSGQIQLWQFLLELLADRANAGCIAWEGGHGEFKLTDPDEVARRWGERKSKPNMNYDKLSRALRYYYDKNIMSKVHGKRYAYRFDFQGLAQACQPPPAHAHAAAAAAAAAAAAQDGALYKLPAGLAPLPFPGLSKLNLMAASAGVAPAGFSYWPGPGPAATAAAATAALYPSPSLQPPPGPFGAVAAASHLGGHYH
# Procedure, shortened: (§1)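 Binding signal is each hexamer's read frequency for a factor divided by its frequency in the tag-only sample. The factors were GST-fused human transcription factors from yeast, captured on glutathione beads, DNA-barcoded and pooled with that sample. Pools were incubated with 200 nmole of a random double-stranded 16-mer DNA library in Tris/NaCl/DTT/glycerol buffer at room temperature for 30 min, then washed, crosslinked with 0.1% formaldehyde, proximity-ligated with BsaI/T4 ligase (1 h, 37 °C), PCR-amplified and sequenced on an Illumina NextSeq500.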
# ETV5 = ETV5 (Homo sapiens, UniProt P41161 1-510); conditions: protein: recombinant; tags: N-terminal GST; dsDNA, one strand shown
# Procedure, shortened: as §1
# HSF1 = HSF1 (Homo sapiens, UniProt Q00613 1-529); conditions: protein: recombinant; tags: N-terminal GST; chain copies: 3; dsDNA, one strand shown
# Procedure, shortened: as §1
# ELF4 = ELF4 (Homo sapiens, UniProt Q99607 1-663); conditions: protein: recombinant; tags: N-terminal GST; dsDNA, one strand shown
# Procedure, shortened: as §1
# ELK4 = biological target: T2, ELK4 (Homo sapiens, UniProt P28324-2 1-405); conditions: protein: recombinant; tags: N-terminal GST; dsDNA, one strand shown
# T2 sequence: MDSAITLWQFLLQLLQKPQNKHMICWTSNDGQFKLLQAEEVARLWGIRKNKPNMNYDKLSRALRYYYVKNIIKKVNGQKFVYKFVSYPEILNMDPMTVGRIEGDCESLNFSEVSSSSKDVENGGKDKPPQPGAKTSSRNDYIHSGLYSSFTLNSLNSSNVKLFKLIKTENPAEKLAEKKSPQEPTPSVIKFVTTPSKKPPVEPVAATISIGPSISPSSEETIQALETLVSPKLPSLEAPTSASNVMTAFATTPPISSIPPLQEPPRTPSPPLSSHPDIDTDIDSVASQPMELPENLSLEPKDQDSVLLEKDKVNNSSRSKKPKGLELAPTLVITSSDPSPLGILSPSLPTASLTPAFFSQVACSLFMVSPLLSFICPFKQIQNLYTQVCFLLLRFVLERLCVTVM
# Procedure, shortened: as §1
# ETV2 = biological target: T3, ETV2 (Homo sapiens, UniProt O00321 1-342); conditions: protein: recombinant; tags: N-terminal GST; dsDNA, one strand shown
# T3 sequence: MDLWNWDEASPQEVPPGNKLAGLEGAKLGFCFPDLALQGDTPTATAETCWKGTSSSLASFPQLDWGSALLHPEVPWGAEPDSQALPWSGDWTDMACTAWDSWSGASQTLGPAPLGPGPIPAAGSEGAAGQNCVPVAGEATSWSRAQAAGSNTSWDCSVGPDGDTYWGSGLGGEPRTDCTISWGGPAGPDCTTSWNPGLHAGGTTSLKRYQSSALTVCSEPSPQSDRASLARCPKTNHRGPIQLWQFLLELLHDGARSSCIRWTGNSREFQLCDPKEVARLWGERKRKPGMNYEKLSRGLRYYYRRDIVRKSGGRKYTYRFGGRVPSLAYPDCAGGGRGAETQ
# Procedure, shortened: as §1
# ELF3 = biological target: T4, ELF3 (Homo sapiens, UniProt P78545 1-371); conditions: protein: recombinant; tags: N-terminal GST; dsDNA, one strand shown
# T4 sequence: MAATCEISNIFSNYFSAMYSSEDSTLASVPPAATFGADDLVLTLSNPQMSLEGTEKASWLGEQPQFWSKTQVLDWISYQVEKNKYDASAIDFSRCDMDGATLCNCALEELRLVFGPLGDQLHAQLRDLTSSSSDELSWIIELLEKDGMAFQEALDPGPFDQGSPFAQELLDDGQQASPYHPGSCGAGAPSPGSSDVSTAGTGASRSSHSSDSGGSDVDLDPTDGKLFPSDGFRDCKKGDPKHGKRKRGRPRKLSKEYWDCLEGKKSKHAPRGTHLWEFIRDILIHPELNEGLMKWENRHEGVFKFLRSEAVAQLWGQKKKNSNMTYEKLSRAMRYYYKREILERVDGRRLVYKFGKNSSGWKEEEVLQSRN
# Procedure, shortened: as §1
# CRX = CRX (Homo sapiens, UniProt O43186 1-299); conditions: protein: recombinant; tags: N-terminal GST; dsDNA, one strand shown
# Procedure, shortened: as §1
# ETV1 = ETV1 (Homo sapiens, UniProt P50549 1-477); conditions: protein: recombinant; tags: N-terminal GST; dsDNA, one strand shown
# Procedure, shortened: as §1
# ERF = biological target: T5, ERF (Homo sapiens, UniProt P50548 1-548); conditions: protein: recombinant; tags: N-terminal GST; dsDNA, one strand shown
# T5 sequence: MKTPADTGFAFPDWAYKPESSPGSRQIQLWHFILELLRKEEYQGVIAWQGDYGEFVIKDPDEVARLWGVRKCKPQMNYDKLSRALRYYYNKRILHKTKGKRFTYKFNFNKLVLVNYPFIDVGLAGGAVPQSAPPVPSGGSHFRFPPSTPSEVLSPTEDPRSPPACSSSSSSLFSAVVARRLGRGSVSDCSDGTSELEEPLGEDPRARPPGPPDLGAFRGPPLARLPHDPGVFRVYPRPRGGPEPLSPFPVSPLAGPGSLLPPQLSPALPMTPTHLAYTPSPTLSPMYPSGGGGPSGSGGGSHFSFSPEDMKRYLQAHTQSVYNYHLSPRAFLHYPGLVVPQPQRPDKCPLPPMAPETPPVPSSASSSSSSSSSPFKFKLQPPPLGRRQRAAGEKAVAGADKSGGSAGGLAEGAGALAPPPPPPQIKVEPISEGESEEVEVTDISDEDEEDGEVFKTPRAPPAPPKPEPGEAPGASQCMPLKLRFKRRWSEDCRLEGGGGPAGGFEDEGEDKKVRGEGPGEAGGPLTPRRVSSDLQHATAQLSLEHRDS
# Procedure, shortened: as §1
# ETV3L = biological target: T6, ETV3L (Homo sapiens, UniProt Q6ZN32 1-361); conditions: protein: recombinant; tags: N-terminal GST; dsDNA, one strand shown
# T6 sequence: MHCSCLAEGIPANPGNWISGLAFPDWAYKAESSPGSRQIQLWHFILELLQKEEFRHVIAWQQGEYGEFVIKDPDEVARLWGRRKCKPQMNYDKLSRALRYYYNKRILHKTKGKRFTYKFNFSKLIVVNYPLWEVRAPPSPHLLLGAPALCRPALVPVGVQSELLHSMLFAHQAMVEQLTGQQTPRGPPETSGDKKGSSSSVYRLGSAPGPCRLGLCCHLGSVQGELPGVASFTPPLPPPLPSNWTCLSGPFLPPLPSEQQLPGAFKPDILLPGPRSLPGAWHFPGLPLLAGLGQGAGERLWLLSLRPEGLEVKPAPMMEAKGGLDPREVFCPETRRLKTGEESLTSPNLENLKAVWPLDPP
# Procedure, shortened: as §1
# ETS2 = biological target: T7, ETS2 (Homo sapiens, UniProt P15036 1-469); conditions: protein: recombinant; tags: N-terminal GST; dsDNA, one strand shown
# T7 sequence: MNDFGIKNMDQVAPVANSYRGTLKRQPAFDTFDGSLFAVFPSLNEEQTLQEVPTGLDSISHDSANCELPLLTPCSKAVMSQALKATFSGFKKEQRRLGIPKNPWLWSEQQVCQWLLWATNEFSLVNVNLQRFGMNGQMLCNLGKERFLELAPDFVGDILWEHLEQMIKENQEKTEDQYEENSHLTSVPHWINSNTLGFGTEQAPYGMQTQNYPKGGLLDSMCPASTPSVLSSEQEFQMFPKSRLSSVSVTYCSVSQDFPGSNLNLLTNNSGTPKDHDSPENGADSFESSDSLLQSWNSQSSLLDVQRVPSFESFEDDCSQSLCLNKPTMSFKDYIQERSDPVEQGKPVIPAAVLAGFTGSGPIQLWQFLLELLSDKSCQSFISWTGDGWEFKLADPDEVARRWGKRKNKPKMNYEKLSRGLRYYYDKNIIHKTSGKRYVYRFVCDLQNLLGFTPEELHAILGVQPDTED
# Procedure, shortened: as §1
# SPDEF = biological target: T8, SPDEF (Homo sapiens, UniProt O95238 1-335); conditions: protein: recombinant; tags: N-terminal GST; dsDNA, one strand shown
# T8 sequence: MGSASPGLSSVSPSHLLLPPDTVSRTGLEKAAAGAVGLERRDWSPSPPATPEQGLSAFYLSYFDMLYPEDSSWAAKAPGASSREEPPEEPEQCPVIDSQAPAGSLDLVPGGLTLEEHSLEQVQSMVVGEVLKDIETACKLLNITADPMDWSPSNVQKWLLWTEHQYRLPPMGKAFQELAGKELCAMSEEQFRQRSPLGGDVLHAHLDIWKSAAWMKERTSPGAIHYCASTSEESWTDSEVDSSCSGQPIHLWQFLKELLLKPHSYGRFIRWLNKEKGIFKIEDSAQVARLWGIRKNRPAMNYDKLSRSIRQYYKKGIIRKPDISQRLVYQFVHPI
# Procedure, shortened: as §1
# ETV7 = biological target: T9, ETV7 (Homo sapiens, UniProt Q9Y603 1-341); conditions: protein: recombinant; tags: N-terminal GST; dsDNA, one strand shown
# T9 sequence: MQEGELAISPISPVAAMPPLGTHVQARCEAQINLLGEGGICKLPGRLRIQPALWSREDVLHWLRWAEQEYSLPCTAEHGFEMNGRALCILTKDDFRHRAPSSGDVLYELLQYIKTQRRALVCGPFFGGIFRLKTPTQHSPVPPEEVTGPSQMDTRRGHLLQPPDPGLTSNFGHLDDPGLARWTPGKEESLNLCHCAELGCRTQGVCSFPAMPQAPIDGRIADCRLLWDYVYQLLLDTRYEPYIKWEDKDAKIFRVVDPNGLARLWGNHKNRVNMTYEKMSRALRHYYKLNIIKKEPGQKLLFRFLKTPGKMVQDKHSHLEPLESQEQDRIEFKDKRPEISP
# Procedure, shortened: as §1
# ELF5 = biological target: T10, ELF5 (Homo sapiens, UniProt Q9UKW6-2 1-255); conditions: protein: recombinant; tags: N-terminal GST; dsDNA, one strand shown
# T10 sequence: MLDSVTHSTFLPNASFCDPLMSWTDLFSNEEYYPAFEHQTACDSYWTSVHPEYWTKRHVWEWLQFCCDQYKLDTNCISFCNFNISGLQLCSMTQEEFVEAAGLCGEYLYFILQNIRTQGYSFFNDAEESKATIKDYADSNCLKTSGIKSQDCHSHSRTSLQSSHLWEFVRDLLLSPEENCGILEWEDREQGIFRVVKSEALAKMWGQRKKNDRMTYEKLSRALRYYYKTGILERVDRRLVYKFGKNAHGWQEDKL
# Procedure, shortened: as §1
# ETV3 = biological target: T11, ETV3 (Homo sapiens, UniProt P41162-2 1-143); conditions: protein: recombinant; tags: N-terminal GST; dsDNA, one strand shown
# T11 sequence: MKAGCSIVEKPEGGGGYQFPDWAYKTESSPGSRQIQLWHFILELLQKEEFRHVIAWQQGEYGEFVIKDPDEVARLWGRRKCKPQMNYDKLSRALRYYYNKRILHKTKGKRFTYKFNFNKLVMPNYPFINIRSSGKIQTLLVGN
# Procedure, shortened: as §1
# ETV6 = ETV6 (Homo sapiens, UniProt P41212 1-452); conditions: protein: recombinant; tags: N-terminal GST; dsDNA, one strand shown
# Procedure, shortened: as §1
# ETV6, sequence (P41212 whole entry): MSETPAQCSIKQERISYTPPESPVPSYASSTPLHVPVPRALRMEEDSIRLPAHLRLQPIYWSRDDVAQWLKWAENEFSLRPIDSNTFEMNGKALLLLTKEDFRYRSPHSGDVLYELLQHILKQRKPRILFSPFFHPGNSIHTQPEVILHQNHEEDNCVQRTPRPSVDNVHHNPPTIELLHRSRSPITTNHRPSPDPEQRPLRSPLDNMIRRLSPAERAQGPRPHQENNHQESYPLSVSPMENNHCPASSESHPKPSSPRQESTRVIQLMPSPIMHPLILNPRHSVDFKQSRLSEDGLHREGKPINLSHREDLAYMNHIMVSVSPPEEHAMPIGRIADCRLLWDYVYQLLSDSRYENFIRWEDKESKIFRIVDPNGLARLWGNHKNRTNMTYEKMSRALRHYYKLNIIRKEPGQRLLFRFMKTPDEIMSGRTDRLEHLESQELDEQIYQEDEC
# ETV1, sequence (P50549 whole entry): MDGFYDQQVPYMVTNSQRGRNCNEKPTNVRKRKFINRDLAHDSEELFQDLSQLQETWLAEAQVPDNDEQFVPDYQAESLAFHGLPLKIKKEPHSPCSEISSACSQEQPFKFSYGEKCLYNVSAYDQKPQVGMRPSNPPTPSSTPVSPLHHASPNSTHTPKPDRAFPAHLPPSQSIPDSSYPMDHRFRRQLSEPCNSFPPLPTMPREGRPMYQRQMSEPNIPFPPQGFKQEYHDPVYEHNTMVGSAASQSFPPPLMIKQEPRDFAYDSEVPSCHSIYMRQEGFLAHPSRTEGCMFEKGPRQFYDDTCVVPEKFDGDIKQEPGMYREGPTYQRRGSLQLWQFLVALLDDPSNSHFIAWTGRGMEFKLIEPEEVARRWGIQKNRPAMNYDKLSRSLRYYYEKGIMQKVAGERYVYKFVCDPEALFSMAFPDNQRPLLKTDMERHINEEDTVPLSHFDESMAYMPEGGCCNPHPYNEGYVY
# CRX, sequence (O43186 whole entry): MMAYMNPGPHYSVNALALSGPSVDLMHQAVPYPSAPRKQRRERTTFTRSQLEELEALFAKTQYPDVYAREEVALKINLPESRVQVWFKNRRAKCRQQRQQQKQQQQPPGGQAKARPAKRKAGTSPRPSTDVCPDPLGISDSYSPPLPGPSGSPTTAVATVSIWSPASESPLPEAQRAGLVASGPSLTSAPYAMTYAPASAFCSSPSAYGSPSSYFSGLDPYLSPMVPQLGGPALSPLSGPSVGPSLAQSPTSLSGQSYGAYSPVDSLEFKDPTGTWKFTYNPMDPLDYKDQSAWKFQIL
# HSF1, sequence (Q00613 whole entry): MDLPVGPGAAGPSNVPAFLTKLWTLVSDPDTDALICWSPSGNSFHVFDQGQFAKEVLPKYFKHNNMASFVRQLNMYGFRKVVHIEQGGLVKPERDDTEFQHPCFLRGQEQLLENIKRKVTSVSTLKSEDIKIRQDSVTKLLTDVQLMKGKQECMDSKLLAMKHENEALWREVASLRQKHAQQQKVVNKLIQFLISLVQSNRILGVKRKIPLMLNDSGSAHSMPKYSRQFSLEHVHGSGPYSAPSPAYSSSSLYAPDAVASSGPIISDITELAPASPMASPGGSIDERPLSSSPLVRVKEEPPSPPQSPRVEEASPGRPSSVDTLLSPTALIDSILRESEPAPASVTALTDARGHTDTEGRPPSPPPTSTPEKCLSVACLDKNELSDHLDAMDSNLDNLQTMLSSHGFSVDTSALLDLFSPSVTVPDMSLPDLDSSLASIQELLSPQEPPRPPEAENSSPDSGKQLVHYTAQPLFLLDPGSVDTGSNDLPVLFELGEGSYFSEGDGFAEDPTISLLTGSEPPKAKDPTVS
# ETV5, sequence (P41161 whole entry): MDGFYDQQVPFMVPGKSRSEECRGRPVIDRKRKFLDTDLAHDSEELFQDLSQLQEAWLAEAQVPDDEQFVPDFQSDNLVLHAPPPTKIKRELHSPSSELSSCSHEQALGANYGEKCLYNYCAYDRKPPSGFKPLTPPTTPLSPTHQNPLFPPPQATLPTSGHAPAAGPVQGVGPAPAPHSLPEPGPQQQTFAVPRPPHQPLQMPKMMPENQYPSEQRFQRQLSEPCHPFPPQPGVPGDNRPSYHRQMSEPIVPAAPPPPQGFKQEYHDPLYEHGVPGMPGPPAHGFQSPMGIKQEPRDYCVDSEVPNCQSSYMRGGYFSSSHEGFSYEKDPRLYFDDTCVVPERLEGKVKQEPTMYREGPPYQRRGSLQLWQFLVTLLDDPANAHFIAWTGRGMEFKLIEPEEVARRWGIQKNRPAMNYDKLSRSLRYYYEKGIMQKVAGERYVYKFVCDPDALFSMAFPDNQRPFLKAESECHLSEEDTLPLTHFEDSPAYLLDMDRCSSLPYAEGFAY
# ELF4, sequence (Q99607 whole entry): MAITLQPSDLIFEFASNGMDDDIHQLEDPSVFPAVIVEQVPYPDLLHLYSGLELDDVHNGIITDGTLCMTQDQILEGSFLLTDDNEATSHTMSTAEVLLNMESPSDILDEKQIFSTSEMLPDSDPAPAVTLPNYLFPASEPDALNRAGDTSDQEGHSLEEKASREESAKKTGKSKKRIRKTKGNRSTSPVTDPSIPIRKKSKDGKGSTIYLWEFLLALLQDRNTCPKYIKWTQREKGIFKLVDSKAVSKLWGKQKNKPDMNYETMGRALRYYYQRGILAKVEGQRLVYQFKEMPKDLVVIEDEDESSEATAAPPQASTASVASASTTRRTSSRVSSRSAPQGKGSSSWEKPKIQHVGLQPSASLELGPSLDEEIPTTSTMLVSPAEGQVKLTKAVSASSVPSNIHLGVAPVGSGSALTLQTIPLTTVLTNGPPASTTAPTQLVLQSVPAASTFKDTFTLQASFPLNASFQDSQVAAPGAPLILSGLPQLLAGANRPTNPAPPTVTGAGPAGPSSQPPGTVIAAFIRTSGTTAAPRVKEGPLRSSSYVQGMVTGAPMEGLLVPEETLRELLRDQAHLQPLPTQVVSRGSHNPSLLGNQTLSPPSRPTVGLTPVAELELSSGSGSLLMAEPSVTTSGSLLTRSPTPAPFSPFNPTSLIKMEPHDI
Sequence,binding signal (FEV),binding signal (ETV5),binding signal (HSF1),binding signal (ELF4),binding signal (ELK4),binding signal (ETV2),binding signal (ELF3),binding signal (CRX),binding signal (ETV1),binding signal (ERF),binding signal (ETV3L),binding signal (ETS2),binding signal (SPDEF),binding signal (ETV7),binding signal (ELF5),binding signal (ETV3),binding signal (ETV6)
CCATTG,"1.15 fold enrichment (6-mer frequency, TF over GST control)","1.16 fold enrichment (6-mer frequency, TF over GST control)","1.07 fold enrichment (6-mer frequency, TF over GST control)","1.17 fold enrichment (6-mer frequency, TF over GST control)","1.11 fold enrichment (6-mer frequency, TF over GST control)","1.26 fold enrichment (6-mer frequency, TF over GST control)","1.07 fold enrichment (6-mer frequency, TF over GST control)","1.02 fold enrichment (6-mer frequency, TF over GST control)","1.05 fold enrichment (6-mer frequency, TF over GST control)","1.07 fold enrichment (6-mer frequency, TF over GST control)","1.22 fold enrichment (6-mer frequency, TF over GST control)","1.14 fold enrichment (6-mer frequency, TF over GST control)","1.02 fold enrichment (6-mer frequency, TF over GST control)","1.24 fold enrichment (6-mer frequency, TF over GST control)","1.19 fold enrichment (6-mer frequency, TF over GST control)","1.19 fold enrichment (6-mer frequency, TF over GST control)","1.12 fold enrichment (6-mer frequency, TF over GST control)"
AGGTAT,–,"1.02 fold enrichment (6-mer frequency, TF over GST control)","1.07 fold enrichment (6-mer frequency, TF over GST control)","1.02 fold enrichment (6-mer frequency, TF over GST control)","1.03 fold enrichment (6-mer frequency, TF over GST control)","1.03 fold enrichment (6-mer frequency, TF over GST control)","1.12 fold enrichment (6-mer frequency, TF over GST control)","1.05 fold enrichment (6-mer frequency, TF over GST control)","1.02 fold enrichment (6-mer frequency, TF over GST control)","1.16 fold enrichment (6-mer frequency, TF over GST control)","1.02 fold enrichment (6-mer frequency, TF over GST control)","1 fold enrichment (6-mer frequency, TF over GST control)","1.12 fold enrichment (6-mer frequency, TF over GST control)","1.12 fold enrichment (6-mer frequency, TF over GST control)",–,"1.11 fold enrichment (6-mer frequency, TF over GST control)","1.01 fold enrichment (6-mer frequency, TF over GST control)"
